Laboratory results from PubChem BioAssay.
Active and inactive are the calls of the source. Unless noted, how the calls were made is not given here.

Columns and labels:
[1] = compounds binding Alexa647 anti-His antibody – biochemical, small-molecule microarray, 635 nm fluorescence, artefact control for SMM control protein annotation, primary screen (AID 1128); conditions: higher = more signal;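 further: score merges feature fluorescence with signal-to-noise for each printed compound spot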
[2] = system: Human papillomavirus type 1a E7 protein (residues 1-88); assay: HPV1a E7 small-molecule binders, primary screen, biochemical, small-molecule microarray, residues 1-88, 635 nm (AID 1129); conditions: small-molecule microarray binding, fluorescence 635 nm; higher = more signal
[3] = molecular target: Focal adhesion kinase 1 (Homo sapiens) (UniProt Q05397); assay: PTK2 protein binding on printed compound slides – biochemical, small-molecule microarray, 635/667 nm fluorescence, BSA, DTT, primary screen (AID 1130); conditions: 635 nm fluorescence, higher = more signal;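 further: composite of spot emission at 667 nm and signal to noise over triplicate slides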
Chain of Focal adhesion kinase 1 (Homo sapiens) (Q05397 whole entry, looked up): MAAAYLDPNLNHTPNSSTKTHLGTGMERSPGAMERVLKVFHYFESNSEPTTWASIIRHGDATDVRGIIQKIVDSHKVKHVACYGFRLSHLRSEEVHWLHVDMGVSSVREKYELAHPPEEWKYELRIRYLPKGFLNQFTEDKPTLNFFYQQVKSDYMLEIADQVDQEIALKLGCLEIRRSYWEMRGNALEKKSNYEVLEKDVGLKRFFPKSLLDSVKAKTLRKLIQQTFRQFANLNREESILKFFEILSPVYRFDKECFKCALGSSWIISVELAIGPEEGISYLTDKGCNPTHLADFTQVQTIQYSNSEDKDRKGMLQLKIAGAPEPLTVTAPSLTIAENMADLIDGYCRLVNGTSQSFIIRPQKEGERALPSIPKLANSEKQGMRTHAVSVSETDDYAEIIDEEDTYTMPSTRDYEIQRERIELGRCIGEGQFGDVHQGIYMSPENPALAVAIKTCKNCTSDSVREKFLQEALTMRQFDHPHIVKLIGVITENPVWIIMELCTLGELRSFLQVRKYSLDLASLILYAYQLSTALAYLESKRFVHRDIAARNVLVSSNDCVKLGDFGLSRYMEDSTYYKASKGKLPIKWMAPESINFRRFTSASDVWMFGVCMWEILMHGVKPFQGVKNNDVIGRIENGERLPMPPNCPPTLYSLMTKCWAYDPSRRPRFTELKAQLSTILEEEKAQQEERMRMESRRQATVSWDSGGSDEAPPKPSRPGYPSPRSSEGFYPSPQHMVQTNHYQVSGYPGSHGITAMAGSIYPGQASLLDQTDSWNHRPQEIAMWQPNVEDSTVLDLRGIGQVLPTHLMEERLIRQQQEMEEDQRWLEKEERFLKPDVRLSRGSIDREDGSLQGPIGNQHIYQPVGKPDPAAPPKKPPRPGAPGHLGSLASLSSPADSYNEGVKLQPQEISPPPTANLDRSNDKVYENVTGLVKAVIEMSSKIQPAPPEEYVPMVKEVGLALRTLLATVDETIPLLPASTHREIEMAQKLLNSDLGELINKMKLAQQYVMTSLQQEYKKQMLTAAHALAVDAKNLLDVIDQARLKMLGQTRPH

[4] = system: Fibrinogen (Alexa647-labelled); assay: Alexa647-fibrinogen binding to printed small molecules – biochemical, small-molecule microarray, 635/667 nm fluorescence, artefact control for SMM control-protein annotation, profiling panel (AID 1131); conditions: fibrinogen-A647 binding fluorescence, higher = more signal;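 further: z-score merges 667 nm fluorescence with per-spot signal-to-noise over triplicate slides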
[5] = molecular target: Follistatin (Homo sapiens) (UniProt P19883); assay: FST protein binding to printed compounds – biochemical, small-molecule microarray, 635/667 nm fluorescence, primary screen (AID 1132); conditions: 635 nm fluorescence, higher = more signal
Chain of Follistatin (Homo sapiens) (P19883 whole entry, looked up): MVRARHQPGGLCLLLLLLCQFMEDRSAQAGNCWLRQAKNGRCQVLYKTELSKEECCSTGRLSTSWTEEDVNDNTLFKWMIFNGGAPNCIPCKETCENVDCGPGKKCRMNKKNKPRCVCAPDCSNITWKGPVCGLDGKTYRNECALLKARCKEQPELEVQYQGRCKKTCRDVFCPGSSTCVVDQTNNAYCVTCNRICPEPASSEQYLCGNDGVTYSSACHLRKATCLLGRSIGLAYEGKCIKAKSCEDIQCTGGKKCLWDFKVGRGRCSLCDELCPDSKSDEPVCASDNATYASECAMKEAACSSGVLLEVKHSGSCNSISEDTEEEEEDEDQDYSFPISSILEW

[6] = molecular target: Fibroblast growth factor 2 (Homo sapiens) (UniProt P09038); assay: basic fibroblast growth factor binding to printed compounds – biochemical, small-molecule microarray, 635/667 nm fluorescence, primary screen (AID 1133); conditions: FGF2, fluorescence 635/667, higher = more signal
Chain of Fibroblast growth factor 2 (Homo sapiens) (P09038 whole entry, looked up): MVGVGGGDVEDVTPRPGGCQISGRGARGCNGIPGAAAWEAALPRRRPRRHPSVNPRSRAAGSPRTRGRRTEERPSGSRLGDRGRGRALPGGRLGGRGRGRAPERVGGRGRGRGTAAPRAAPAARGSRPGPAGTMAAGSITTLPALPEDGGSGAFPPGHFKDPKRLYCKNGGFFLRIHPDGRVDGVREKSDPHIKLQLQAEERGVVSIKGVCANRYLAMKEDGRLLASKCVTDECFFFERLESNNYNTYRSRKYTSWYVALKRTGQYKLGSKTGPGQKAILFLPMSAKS

[7] = JC-1 mitochondrial potential readout, lung cancer cells – cell-based, A549, JC-1 fluorescence, basal, 24 h, 100 nL, profiling panel (AID 1138); conditions: higher = more signal;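 further: A549 lung adenocarcinoma cells under basal conditions with no added stimulus; test concentration not given here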
Lefty1 = Lefty1 protein binding to printed compounds – biochemical, small-molecule microarray, 635/667 nm fluorescence, primary screen (AID 1139); conditions: fluorescence 635/667, higher = more signal
[8] = system: wheat germ agglutinin (Triticum aestivum), Alexa647-labelled; assay: Alexa647-WGA lectin binding to printed small molecules – biochemical, small-molecule microarray, 635/667 nm fluorescence, artefact control for SMM control-protein annotation, profiling panel (AID 1140); conditions: WGA-A647 binding, 635 nm fluorescence, higher = more signal;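 further: score merges 667 nm feature emission with signal to noise over triplicate slides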
[9] = molecular target: Luciferin 4-monooxygenase (Photinus pyralis) (UniProt P08659); assay: inhibition of purified Photinus pyralis luciferase – biochemical, luminescence, purified enzyme, 2006 set, primary screen (AID 1141); conditions: purified firefly luciferase, SteadyGlo luminescence, 30 min; higher = more signal, called active from +8 up or from −8 down;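 further: cell-free assay with purified firefly luciferase at 100 ng per well in PBS; test concentration not given here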
Chain of Luciferin 4-monooxygenase (Photinus pyralis) (P08659 whole entry, looked up): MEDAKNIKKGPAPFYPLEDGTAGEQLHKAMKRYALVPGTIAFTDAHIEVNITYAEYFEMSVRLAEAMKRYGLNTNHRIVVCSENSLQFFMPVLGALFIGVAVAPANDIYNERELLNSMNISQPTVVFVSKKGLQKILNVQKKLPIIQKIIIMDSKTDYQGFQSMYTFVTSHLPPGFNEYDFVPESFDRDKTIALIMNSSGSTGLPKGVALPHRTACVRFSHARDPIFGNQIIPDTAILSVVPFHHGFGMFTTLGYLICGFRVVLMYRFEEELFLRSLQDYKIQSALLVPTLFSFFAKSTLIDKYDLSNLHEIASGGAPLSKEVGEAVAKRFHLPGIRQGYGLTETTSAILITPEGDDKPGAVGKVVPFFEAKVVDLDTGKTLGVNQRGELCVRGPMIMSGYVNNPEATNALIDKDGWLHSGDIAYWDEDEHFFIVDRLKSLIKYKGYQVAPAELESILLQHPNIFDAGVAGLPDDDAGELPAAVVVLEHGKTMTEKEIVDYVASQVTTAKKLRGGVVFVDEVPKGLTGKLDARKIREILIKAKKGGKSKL

[10] = system: Wnt5a (protein binding on small-molecule microarray); assay: small molecules binding Wnt5a protein – biophysical, small-molecule microarray, 635/667 nm fluorescence, primary screen (AID 1142); conditions: 635 nm fluorescence, higher = more signal;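 further: fluorescence read at 667 nm with signal to noise per printed feature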
[11] = ATP-based viability of Huh7 replicon cells – cell-based, CellTiter-Glo luminescence, basal, 48 h, cytotoxicity control for HCV replication inhibitor project, primary screen (AID 1143); conditions: higher = more signal, called active from +8 up or from −8 down;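 further: Huh7 hepatoma cells carrying a hepatitis C replication reporter with no stimulus; test concentration not given here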
[12] = Pseudomonas biofilm growth suppression – PAO1 strain, BacTiter-Glo luminescence, LB-PBS, primary screen (AID 1144); conditions: P. aeruginosa PAO1 biofilm, 12 h, higher = more signal
[13] = basal CRE-LacZ reporter activity in PC12 – cell-based, unstimulated, primary screen (AID 1145); conditions: no forskolin, luminescence, 4.5 h, higher = more signal, called active from +8 up or from −8 down
[14] = forskolin-driven CRE-LacZ activity in PC12 – cell-based, CRE-LacZ reporter, forskolin-stimulated, primary screen (AID 1146); conditions: luminescence, 4.5 h, higher = more signal, called active from +8 up or from −8 down;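 further: PC12 cells with 6xCRE LacZ reporter stimulated by forskolin 10 µM; beta-galactosidase reporter signal reflecting CREB driven transcription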
[15] = molecular target: Streptavidin (Streptomyces avidinii) (UniProt P22629); assay: compounds binding control protein streptavidin – biophysical, small-molecule microarray, 635/667 nm fluorescence, artefact control for SMM compound annotation, primary screen (AID 1147); conditions: higher = more signal;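 further: signal reflects streptavidin binding to arrayed compounds as a control protein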
Chain of Streptavidin (Streptomyces avidinii) (P22629 whole entry, looked up): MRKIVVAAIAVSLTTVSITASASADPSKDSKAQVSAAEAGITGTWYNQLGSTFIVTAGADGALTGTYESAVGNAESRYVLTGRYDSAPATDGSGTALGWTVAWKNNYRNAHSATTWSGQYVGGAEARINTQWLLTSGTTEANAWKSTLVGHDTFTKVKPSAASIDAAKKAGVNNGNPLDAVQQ

[16] = probe aInhba binding on compound microarray – biochemical, small-molecule microarray, 635/667 nm fluorescence, primary screen (AID 1148); conditions: higher = more signal;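 further: score merges 667nm spot fluorescence with signal-to-noise for antibody binding to printed compounds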
Torsin-1A (Homo sapiens) [17] = molecular target: Torsin-1A (Homo sapiens) (UniProt O14656); assay: TOR1A wild-type binding on microarray – cell lysate, small-molecule microarray, lysate, 635/667 nm, primary screen (AID 1149); conditions: COS7 hTOR1A-WT lysate, 635 nm fluorescence, higher = more signal
Chain of Torsin-1A (Homo sapiens) (O14656 whole entry, looked up): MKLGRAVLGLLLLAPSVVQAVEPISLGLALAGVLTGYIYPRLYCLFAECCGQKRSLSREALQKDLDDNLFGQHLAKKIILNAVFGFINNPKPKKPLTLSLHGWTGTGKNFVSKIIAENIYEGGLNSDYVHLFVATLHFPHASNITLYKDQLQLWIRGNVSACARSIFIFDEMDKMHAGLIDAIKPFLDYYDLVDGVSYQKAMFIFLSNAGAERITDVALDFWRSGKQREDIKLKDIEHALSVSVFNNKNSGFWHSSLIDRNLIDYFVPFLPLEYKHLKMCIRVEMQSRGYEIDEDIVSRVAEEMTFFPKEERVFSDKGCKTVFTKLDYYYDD

Torsin-1A (Homo sapiens) [18] = molecular target: Torsin-1A (Homo sapiens) (UniProt O14656); assay: torsin A mutant lysate binding on microarrays – cell lysate, small-molecule microarray, COS7 lysate, 635/667 nm fluorescence, primary screen (AID 1150); conditions: COS7 hTOR1A mutant lysate, 635 nm fluorescence, higher = more signal;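 further: score pools 667 nm emission and signal to noise measuring lysate protein binding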
[19] = system: Sonic hedgehog protein (Shh); assay: Sonic hedgehog microarray binding compounds – biochemical, small-molecule microarray, 635/667 nm fluorescence, primary screen (AID 1151); conditions: 635 nm fluorescence, higher = more signal;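 further: Shh protein binding to compounds spotted on small-molecule microarray slides; score combines spot fluorescence intensity with signal-to-noise across triplicate slides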

Compound | composite z-score [1] | composite z-score [2] | composite z-score [3] | composite z-score [4] | composite z-score [5] | composite z-score [6] | z-score [7] | composite z-score (Lefty1) | composite z-score [8] | z-score [9] | composite z-score [10] | z-score [11] | z-score [12] | z-score [13] | z-score [14] | composite z-score [15] | composite z-score [16] | composite z-score (Torsin-1A (Homo sapiens) [17]) | composite z-score (Torsin-1A (Homo sapiens) [18]) | composite z-score [19]
C=CC[C@@H](OC(=O)Nc1ccc(OC)cc1)c1ccc(O)c(F)c1 | 0.0579 | -0.0596 | 0.676 | -0.699 | 0.0619 | -0.448 | -1.71 | -0.201 | -0.733 | -4.17 (inactive) | -0.115 | -4.67 (inactive) | -0.933 (inactive) | 2.26 (inactive) | 10.1 (active) | -0.716 | -0.106 | -0.0579 | 0.327 | 0.174
CCCCC(CC)C(O)C1C=CC2C(=O)N(c3ccccc3)C(=O)C2N1Nc1ccccc1F (stereo not given) | 2.22 | 1.2 | 0.1 | -0.209 | 0.729 | -0.315 | -1.04 | 0.276 | 0.357 | 1.61 (inactive) | 0.507 | -2.32 (inactive) | -0.786 (inactive) | -0.433 (inactive) | -0.208 (inactive) | 0.0844 | -0.128 | 0.136 | 0.663 | -0.045
COCCOC(=O)N1C(=O)[C@@]2(c3cc(C#CC4=CCCCC4)ccc31)[C@H](c1ccccc1OCCO)N1[C@H](c3ccccc3)[C@H](c3ccccc3)OC(=O)[C@H]1[C@@H]2C(=O)NC[C@H](O)c1ccccc1 | 0.705 | 1.14 | 0.303 | 0.882 | 1.36 | 1.52 | -0.701 | 1.46 | 0.658 | -1.04 (inactive) | 0.6 | -4.97 (inactive) | 0.819 (inactive) | -0.329 (inactive) | 0.083 (inactive) | 0.423 | -0.0428 | 0.281 | 0.501 | 2.13
Cc1ccc(S[C@]2(C(=O)O)CC(=O)N(C3CCCCC3)[C@@H]2c2ccc(CO)cc2I)cc1 | 0.96 | 1.22 | -0.155 | 0.745 | 1.19 | 0.101 | -0.996 | -0.163 | 0.89 | 0.453 (inactive) | 0.0473 | -0.541 (inactive) | -0.64 (inactive) | -0.269 (inactive) | 2.76 (inactive) | 1.43 | 0.239 | 0.222 | 0.919 | -0.342
CO[C@H]1O[C@H](CO)[C@@H](OC(=O)Nc2ccc3c(c2)OCO3)[C@H](OC(=O)Nc2ccc3c(c2)OCO3)[C@@H]1OC(=O)Nc1ccc2c(c1)OCO2 | 1.67 | 1.3 | 0.347 | 1 | 0.997 | 0.366 | 0.0347 | 0.484 | 0.682 | -9.67 (active) | 0.523 | -2.3 (inactive) | 0.506 (inactive) | 0.643 (inactive) | -1.48 (inactive) | 1.11 | -0.0087 | 0.967 | 1.05 | 0.164
